Screening results as filed in PubChem BioAssay.
Shown are actives, neighbours in structure and some others; about 3.4% of the full set was active somewhere.
GPR151 ag = activators of human GPR151 | Q8TDV0 | 650,000 tested, 1% active | AID 1508602 | activation, % at 11.2 µM | PathHunter beta-arrestin GPR151 cells, luminescence; in the data active = activation above about 4.9%
Target sequence (Q8TDV0 whole entry, looked up): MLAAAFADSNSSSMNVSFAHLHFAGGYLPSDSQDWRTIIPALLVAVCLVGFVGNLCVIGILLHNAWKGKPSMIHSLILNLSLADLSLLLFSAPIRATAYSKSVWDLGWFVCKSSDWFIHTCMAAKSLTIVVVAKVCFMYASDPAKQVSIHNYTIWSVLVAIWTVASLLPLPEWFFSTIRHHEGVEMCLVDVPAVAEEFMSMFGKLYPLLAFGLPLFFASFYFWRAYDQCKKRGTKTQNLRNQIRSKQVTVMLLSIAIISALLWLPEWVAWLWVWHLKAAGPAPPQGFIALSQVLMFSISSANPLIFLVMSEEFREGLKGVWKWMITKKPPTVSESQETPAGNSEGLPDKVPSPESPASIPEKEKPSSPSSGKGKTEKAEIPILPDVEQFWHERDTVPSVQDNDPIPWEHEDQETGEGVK
FBW7 activator = human FBW7 E3 ligase activation, primary screen. AlphaScreen FBW7–phospho-cyclin E peptide binding, activator screen. normalized activity (activation), % at 26.1 µM. 650,000 tested, 0.13% active. AID 1259310; in the data active = normalized activity above about 1.9%;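 note: purified mutant Fbw7 with reduced substrate affinity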
TEAD-YAP inh = TEAD-YAP interaction inhibition; inhibition, % at 9.12 µM; HEK-TIYL cells, TEAD-Gal4/YAP UAS-luciferase luminescence; 640,000 tested, 1.4% active; in the data active = inhibition above about 32%
MITF primary = blocks human microphthalmia-associated transcription factor; inhibition, % at 2.6 µM; O75030; 650,000 tested, 0.91% active; AlphaScreen MITF homodimerization, bead proximity signal; in the data active = inhibition above about 50%
Each line names hits and unclear results; the compound was inactive in the other large screens.

CC(C)CC(=O)N1CCC(C2(CCc3ccccc3)NC(=O)N(CCN(C)C)C2=O)CC1 (centres undefined)	none
Nc1nc(-c2ccccc2)cc(N2CCCC2)n1	TEAD-YAP inh 45
CN1CCCc2cc(CN3CCc4nnc(CCNC(=O)c5ccoc5)n4CC3)ccc21	none
CC(NC(=O)C1CC1)C(c1cccs1)N1CCN(c2ccccc2F)CC1 (centres undefined)	none
COc1ccc(CN2CCNC(=O)C2CC(=O)N(C)Cc2cn(C)nc2C)cc1OC (centres undefined)	none
COc1ccc(Cl)cc1N1CC(C(=O)Nc2nnc(C)s2)CC1=O (centres undefined)	none
Cn1c(-c2ccccc2)cnc1NCc1ccc(F)cc1	none
c1ccc2[nH]c(CNc3nc(N4CCN(Cc5ccc6c(c5)OCO6)CC4)nc4c3ncn4C3CCCCC3)nc2c1	TEAD-YAP inh 41
O=C(C1CCN(Cc2cccc(O)c2)CC1)N1CCN(Cc2ccccc2)CC1	none
CCSc1nc2sccn2c(=O)c1C(=O)NCc1ccccc1Oc1ccccc1	none
Cc1cccc(Oc2ccc(NC(=O)c3ccccc3C(=O)O)cc2)c1C	none
Cc1nc2c3ccccc3n3c(CCCC(=O)NC(C)C)nnc3n2n1	none
O=C(Nc1cccc(O)c1)c1ccc(Oc2ccccc2)cc1	TEAD-YAP inh 93
Clc1ccc(-n2ncc3c(Nc4ccc(Br)cc4)ncnc32)cc1	TEAD-YAP inh 42
COc1cc(C(=O)N2CCN(Cc3cccc(Oc4ccccc4)c3)CC2)cc(OC)c1OC	none
O=C(O)C1Nc2c(Cl)cc(Cl)c(Cl)c2C2C=CCC12 (centres undefined)	MITF primary 57.7
COc1cc2nc(Oc3ccccc3)nc(Nc3cc(OC)c(OC)c(OC)c3)c2cc1OC	TEAD-YAP inh 56
O=C(O)c1ccc2c(c1)C1C=CCC1C(c1ccncc1)N2 (centres undefined)	MITF primary 56.5
CC1CCCN(CCCN2C(=O)C3C(C(=O)Nc4cc(Cl)cc(Cl)c4)C4C=CC3(O4)C2C(=O)NC2CCCCC2)C1 (centres undefined)	none
Cc1cccc2cc(C#N)c(SCC(=O)NC3CCCC3)nc12	none
CC(C)(C)c1ccc(C(=O)N2c3ccccc3C(C)(c3ccccc3)CC2(C)C)cc1 (centres undefined)	none
O=S(/C=C(\F)C(F)(F)C(F)(F)C(F)F)Cc1ccccc1 (centres undefined)	TEAD-YAP inh 50
CC(C)n1c(-c2cccs2)nc2c(NCc3cccc(C(F)(F)F)c3)ncnc21	none
Cc1ccc(/C(C#N)=C\c2ccc3c(c2)OCCO3)cc1	TEAD-YAP inh 56.3
O=C(O)Cn1c(=O)oc2cc([N+](=O)[O-])ccc21	none
Nc1nc(NCc2cccc(C(F)(F)F)c2)cc(Nc2cnccn2)n1	TEAD-YAP inh 56
Cc1cc(C)n(CCNC(=O)CC2C(=O)NCCN2Cc2ccc(-c3ccccc3)cc2)n1 (centres undefined)	none
Cc1cc(NC(=O)NC(=O)c2cccc(Cl)c2)n[nH]1	none
COc1ccc2nc(SCC(=O)Nc3ccc4c(c3)OCCO4)c(C#N)cc2c1	none
CCCCN1C(=O)C(=O)c2cc(Br)ccc21	TEAD-YAP inh 41.4
COc1ccc(CCNC(=O)CSc2nc3ccc(Br)cc3c3nc4ccccc4n23)cc1OC	FBW7 activator 1.9
Nc1cccc(-c2nc(NCc3nc4ccccc4[nH]3)c3ncn(-c4ccccc4)c3n2)c1	TEAD-YAP inh 35
O=C(NCc1ccccc1Cl)C(=O)Nc1cccc(Cl)c1Cl	none
Cc1ccc(CN(C)S(=O)(=O)c2ccc3ccccc3c2)cc1	none
CC(C)C(=O)NCC1CCC2(CCN(Cc3ccc(C#CC(C)(C)O)cc3)CC2)O1 (centres undefined)	TEAD-YAP inh 51
CCC(C)(C)n1nnnc1CN1CCC(c2nc3ccc(C)cc3[nH]2)CC1	none
CCOC(=O)c1sc(NC(=S)NC(=O)c2ccccc2F)nc1C	none
COc1cc(NC(=S)NCc2ccccc2OC)cc(OC)c1	none
CCc1ccc(/C=N/NC(=O)c2ccccn2)cc1	none
Cc1cc(NC(=O)c2ccc3c(c2)OCCO3)no1	TEAD-YAP inh 79
CCOC(=O)CC1COCCN1Cc1cn[nH]c1-c1ccc2cc(OC)ccc2c1 (centres undefined)	TEAD-YAP inh 46
COc1ccc(-c2cccc(C(=O)NCCN3CCOCC3)c2)cc1	none
Cc1ccccc1C1(CC(=O)N(C)CC2CCCCO2)CC(=O)N(Cc2ccncc2)C1=O (centres undefined)	none
Cc1nc(C)n(-c2ccc(Nc3nccc(-c4cc(F)cc(-c5cnn(C)c5)c4)n3)cc2)n1	none
Clc1ccc(Nc2nc3nonc3nc2N2CCCCC2)cc1	TEAD-YAP inh 33.4
COc1ccc(Cc2nnc(Nc3cc(C)cc(C)c3)[nH]c2=O)cc1	none
Cc1cc(/C=C2\SC(=S)N(Cc3ccco3)C2=O)c(C)n1C	none
O=C(N/N=C\c1ccccc1O)c1cnccn1	MITF primary 59
O=C(c1ccccc1)N1CCN(CCCc2ccccc2)CC1	none
Cc1ccc2c(NC(=O)c3ccccc3F)noc2n1	none
Cc1cc(OCCCNCCO)ccc1C(C)C	TEAD-YAP inh 64
NC(=NCC(=O)Nc1ccc(Br)cc1)C(Cl)(Cl)Cl	none
CCCCC(=O)NC(c1cccs1)c1ccc2cccnc2c1O (centres undefined)	TEAD-YAP inh 88
COc1ccc(-c2cn3cc(-c4ccc(F)cc4)nc3n2C)cc1	TEAD-YAP inh 92
OC1CCN(c2ncn(-c3ccc(Nc4nccc(-c5cccc(N6CCOCC6)c5)n4)cc3)n2)CC1	TEAD-YAP inh 81.8
Cc1ccc(-c2nc3ccccc3c(=O)[nH]2)cc1	none
CC1=CC2=NC(=O)/C(=C\c3ccc(-c4ccc(F)cc4)o3)C(=N)N2O1	none
COc1ccc(-c2cc3nc(C)c(CCC(=O)N4CCCC4)c(C)n3n2)c(OC)c1	none
COc1cccc(C(=O)N2CC[C@@H]3[C@H](CCCN3C(=O)CSc3ccccc3)C2)c1	none
COc1cccc(CN(CCCN(C)C)C(=O)Nc2ccc(-c3cn[nH]c3)cc2)c1	MITF primary 62
COC(=O)CSC1=C(C#N)C(c2ccc(Cl)cc2)CC(=O)N1 (centres undefined)	none
C=CCNC(=S)NNC(=O)c1ccccc1O	TEAD-YAP inh 89
CCOc1ccccc1/C=C1/N=C(c2cccc([N+](=O)[O-])c2)OC1=O	none
NC(=O)N/N=C/c1c2ccccc2cc2ccccc12	FBW7 activator 2.0
O=C(Nc1ccc2c(c1)OCO2)c1ccnc(Nc2nccc3ccccc23)c1	none
CC(C)(C)c1nnc(N/N=C/c2cc(Br)ccc2O)n(N)c1=O	TEAD-YAP inh 75, MITF primary 63
Cc1cccc(C(=O)Oc2ccc(C)c(C)c2)c1	none
CC1=CC2=NC(=O)/C(=C\c3ccc(OCc4ccc5c(c4)OCO5)c(Cl)c3)C(=N)N2O1	TEAD-YAP inh 59
CCOc1ccc(Nc2nc(-c3sc(C)nc3C)cs2)cc1	TEAD-YAP inh 41
NCCCNc1c2c(nc3cc(-c4cccc(F)c4)nn13)CCC2	none
c1ccc(Nc2nc(N3CCCCC3)c3ccccc3n2)cc1	TEAD-YAP inh 42
c1ccc(CNc2ccnc(Nc3ccc(N4CCOCC4)cc3)n2)cc1	TEAD-YAP inh 41.4
COc1cc(Nc2nc(Cl)nc3c2ncn3-c2ccsc2)cc(OC)c1OC	TEAD-YAP inh 35
COc1ccc(C2=NN(C(=O)c3cc(OC)c(OC)c(OC)c3)C(c3ccc(F)cc3)C2)cc1OC (centres undefined)	TEAD-YAP inh 50
O=C(NCc1cccnc1)c1cnc(N2CCN(c3ccccn3)CC2)c2ccccc12	TEAD-YAP inh 39
